From PubChem BioAssay
Activity calls are given as the source filed them.

Legend:
[1] = optical density shifts of acrAB sulA E. coli – strain DRC41, OD650, 48 h, E. coli filamentation inducer project, primary screen (AID 1152); conditions: higher = more signal, called active from +8 up or from −8 down;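 also: E. coli MC1000 strain DRC41 lacking acrAB efflux pump and sulA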
[2] = probe aLefty1 binding on compound microarray – biochemical, small-molecule microarray, 635/667 nm fluorescence, primary screen (AID 1153); conditions: higher = more signal;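 also: score merges spot fluorescence with signal-to-noise ratio from the scanned slide images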
[3] = plasmodial surface anion channel blockers, osmotic lysis – cell-based, P. falciparum Indochina, OD700, 1 h, primary screen (AID 1154); conditions: P. falciparum Indochina infected RBC osmotic lysis, higher = more signal, called active from +8 up or from −8 down
[4] = plasmodial surface anion channel blockers, osmotic lysis – cell-based, P. falciparum Indochina, OD700, 2 h, primary screen (AID 1155);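 also: lysis reports solute entry through the parasite surface anion channel PSAC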; conditions: P. falciparum Indochina infected erythrocytes, higher = more signal, called active from +8 up or from −8 down
[5] = changes in parasitized red cell lysis, either direction – P. falciparum Indochina, OD700, 3 h, PSAC antagonist project, primary screen (AID 1156); conditions: P. falciparum-infected erythrocytes, osmotic lysis, higher = more signal, called active from +8 up or from −8 down
[6] = plasmodial surface anion channel blockers, osmotic lysis – cell-based, P. falciparum Indochina, OD700, 18 h, primary screen (AID 1157); conditions: P. falciparum Indochina infected erythrocytes, osmotic lysis OD700, 18 h; higher = more signal, called active from +8 up or from −8 down
[7] = S6 kinase pathway phospho-S6 level changes – cell-based, A549, cytoblot, luminescence, serum-stimulated, primary screen (AID 1158); conditions: 5 h, higher = more signal;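 also: serum-stimulated A549 lung adenocarcinoma cells; signal is phosphorylated S6 detected by cytoblot immunostaining with HRP secondary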
[8] = target: NADPH oxidase 2 (Homo sapiens) (UniProt P04839); test: compounds shifting NOX2 Amplex Red fluorescence – cell-based, HEK293-NOX2, PMA-stimulated, NOX inhibitor project, primary screen (AID 1159); conditions: 45 min, higher = more signal, called active from +8 up or from −8 down; also: test concentration not given here
[9] = target: NADPH oxidase 4 (Homo sapiens) (UniProt Q9NPH5); test: compounds shifting NOX4 Amplex Red fluorescence – cell-based, HEK293-NOX4, tetracycline-induced, NOX inhibitor project, primary screen (AID 1160); conditions: HEK293-NOX4, Amplex Red H2O2 fluorescence, 45 min; higher = more signal, called active from +8 up or from −8 down
[10] = target: NADPH oxidase 5 (Homo sapiens) (UniProt Q96PH1); test: compounds shifting NOX5 Amplex Red fluorescence – cell-based, HEK293-NOX5, NOX inhibitor project, primary screen (AID 1161); conditions: HEK293-NOX5, ionomycin, 45 min, higher = more signal
Sequence of NADPH oxidase 5 (Homo sapiens) (Q96PH1 whole entry, looked up): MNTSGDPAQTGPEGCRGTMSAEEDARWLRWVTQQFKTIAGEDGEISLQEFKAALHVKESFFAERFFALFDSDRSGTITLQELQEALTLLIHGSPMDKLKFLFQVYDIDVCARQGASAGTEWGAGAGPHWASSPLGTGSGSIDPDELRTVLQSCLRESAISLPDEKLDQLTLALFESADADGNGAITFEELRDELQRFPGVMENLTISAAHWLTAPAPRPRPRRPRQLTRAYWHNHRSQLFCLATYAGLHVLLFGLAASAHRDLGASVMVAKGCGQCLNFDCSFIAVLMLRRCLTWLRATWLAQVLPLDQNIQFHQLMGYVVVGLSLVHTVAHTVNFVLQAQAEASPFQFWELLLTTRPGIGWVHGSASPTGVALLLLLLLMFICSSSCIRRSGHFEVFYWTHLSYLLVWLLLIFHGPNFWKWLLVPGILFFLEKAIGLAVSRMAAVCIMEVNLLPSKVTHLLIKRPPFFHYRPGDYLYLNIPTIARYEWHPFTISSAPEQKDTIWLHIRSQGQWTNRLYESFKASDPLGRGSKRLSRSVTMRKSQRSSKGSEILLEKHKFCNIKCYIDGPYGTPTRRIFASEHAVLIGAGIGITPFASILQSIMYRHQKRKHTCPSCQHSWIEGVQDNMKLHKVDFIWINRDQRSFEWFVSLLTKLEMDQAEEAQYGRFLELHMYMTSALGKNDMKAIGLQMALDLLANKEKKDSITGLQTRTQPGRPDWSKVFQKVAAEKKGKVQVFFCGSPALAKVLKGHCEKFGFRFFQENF

Sequence of NADPH oxidase 4 (Homo sapiens) (Q9NPH5 whole entry, looked up): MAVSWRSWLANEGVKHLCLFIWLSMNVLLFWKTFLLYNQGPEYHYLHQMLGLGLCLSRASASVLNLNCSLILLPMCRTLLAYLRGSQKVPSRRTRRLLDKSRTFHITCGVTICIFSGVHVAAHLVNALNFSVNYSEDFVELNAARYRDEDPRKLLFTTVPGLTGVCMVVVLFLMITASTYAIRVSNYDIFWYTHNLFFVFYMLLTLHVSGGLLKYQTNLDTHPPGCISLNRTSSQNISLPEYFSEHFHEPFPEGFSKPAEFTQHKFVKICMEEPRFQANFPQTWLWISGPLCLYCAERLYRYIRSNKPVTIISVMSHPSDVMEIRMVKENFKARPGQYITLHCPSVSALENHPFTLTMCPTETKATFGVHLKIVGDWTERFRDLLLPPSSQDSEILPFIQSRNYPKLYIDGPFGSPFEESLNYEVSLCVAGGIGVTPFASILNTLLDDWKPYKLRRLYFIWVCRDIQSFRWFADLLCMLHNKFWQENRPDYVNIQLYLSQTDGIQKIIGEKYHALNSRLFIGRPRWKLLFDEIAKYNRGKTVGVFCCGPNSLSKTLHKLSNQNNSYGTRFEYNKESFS
Sequence of NADPH oxidase 2 (Homo sapiens) (P04839 whole entry, looked up): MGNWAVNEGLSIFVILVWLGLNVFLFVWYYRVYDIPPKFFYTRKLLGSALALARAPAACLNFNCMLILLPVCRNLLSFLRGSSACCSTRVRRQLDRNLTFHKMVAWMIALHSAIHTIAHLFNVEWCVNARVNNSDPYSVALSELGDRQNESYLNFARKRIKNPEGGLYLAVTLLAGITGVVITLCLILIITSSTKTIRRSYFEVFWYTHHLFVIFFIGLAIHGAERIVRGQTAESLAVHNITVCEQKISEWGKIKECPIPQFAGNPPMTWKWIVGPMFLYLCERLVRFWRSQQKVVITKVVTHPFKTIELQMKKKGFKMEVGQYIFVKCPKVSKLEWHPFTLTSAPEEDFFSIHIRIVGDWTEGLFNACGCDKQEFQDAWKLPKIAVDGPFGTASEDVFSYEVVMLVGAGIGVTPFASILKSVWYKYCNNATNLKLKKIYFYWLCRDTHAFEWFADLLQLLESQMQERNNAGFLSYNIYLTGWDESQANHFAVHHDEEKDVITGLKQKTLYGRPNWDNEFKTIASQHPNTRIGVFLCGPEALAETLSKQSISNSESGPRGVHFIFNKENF

Row | Structure (SMILES) | z-score [1] | composite z-score [2] | z-score [3] | z-score [4] | z-score [5] | z-score [6] | z-score [7] | z-score [8] | z-score [9] | z-score [10]
1 | CCN1C(=O)[C@H]2[C@H]3[C@H](O)[C@H](O)CC(=NNC(=O)OCc4ccccc4)[C@@H]3CC[C@H]2C1=O | -0.0098 (inactive) | 0.122 | -0.0022 (inactive) | -0.51 (inactive) | -0.698 (inactive) | -0.0637 (inactive) | -0.376 | 0.424 (inactive) | 0.525 (inactive) | 0.296
2 | C=CC[C@@H]1C=CC(ON=C(C)C)[C@@H](CO)O1 (stereo not given in full) | -1.85 (inactive) | -0.147 | 0.42 (inactive) | 0.81 (inactive) | -0.316 (inactive) | 0.195 (inactive) | -0.0323 | -0.202 (inactive) | -0.173 (inactive) | 0.264
3 | COC(=O)[C@H](C)NC(=O)CCC1CC(OC(=O)NCc2ccc3c(c2)OCO3)CC2(CCCC(COC(=O)NCCc3ccc(Cl)cc3)O2)O1 (stereo not given in full) | -0.51 (inactive) | -0.101 | 2.17 (inactive) | 0.223 (inactive) | 1.29 (inactive) | 0.272 (inactive) | 0.688 | 1.73 (inactive) | 0.148 (inactive) | 0.879
4 | COC(=O)C1=C(C)N(Cc2ccccc2)C2=C3C(=O)OCC[C@@H]3[C@@](O)(C(=O)OC)C(=O)N2[C@@H]1c1ccccc1 | 0.884 (inactive) | -0.286 | 0.121 (inactive) | 0.132 (inactive) | 0.0954 (inactive) | 0.126 (inactive) | 0.0012 | 0.0769 (inactive) | -0.0428 (inactive) | 0.251
5 | CCc1cc2c(nc1CC)CCN(CCC(C)=NOC[C@@H](C)[C@H](OCc1ccccc1)C(C)C)C2 | -0.64 (inactive) | -1.28 | 1.29 (inactive) | -2.02 (inactive) | 0.513 (inactive) | -2.16 (inactive) | 1.35 | -2.3 (inactive) | -0.642 (inactive) | -4.09
6 | COC(=O)[C@H](C)NC(=O)CCC1CC(OC(=O)NCCc2ccc(F)cc2)CC2(CCCC(COC(=O)NCCc3ccccc3OC)O2)O1 (stereo not given in full) | 0.121 (inactive) | -0.103 | 6.98 (inactive) | 0.0923 (inactive) | 0.209 (inactive) | 0.15 (inactive) | 0.364 | 0.577 (inactive) | 0.369 (inactive) | -0.543
7 | CCN1C(=O)[C@H]2[C@H]3[C@H](O)[C@H](O)CC(=NOCC(C)C)[C@H]3CC[C@H]2C1=O | 0.552 (inactive) | -0.0658 | -0.135 (inactive) | -0.0288 (inactive) | -0.369 (inactive) | -0.433 (inactive) | -0.812 | -5.92 (inactive) | 0.358 (inactive) | -0.231
8 | CCN1C(=O)[C@H]2[C@H]3[C@H](O)[C@H](O)CC(=NOC[C@@H](O)[C@H]4O[C@@H]5OC(C)(C)O[C@@H]5[C@H]4O)[C@@H]3CC[C@H]2C1=O | -0.352 (inactive) | 0.0445 | 0.158 (inactive) | 0.196 (inactive) | 0.151 (inactive) | 0.318 (inactive) | -0.102 | -0.842 (inactive) | 0.162 (inactive) | 0.953
9 | CON=C(C)CCN1CCc2nc(-c3ccccc3)c(-c3ccccc3)cc2C1 | -0.944 (inactive) | -0.0303 | 3.74 (inactive) | 1.17 (inactive) | 1.69 (inactive) | 0.808 (inactive) | -0.0181 | -6.35 (inactive) | -2.6 (inactive) | -6.68
10 | CC(=O)OC[C@H]1O[C@H](CC=NOCC[C@@H]2C=C[C@H](OC(C)=O)[C@@H](COC(C)=O)O2)C=C[C@@H]1OC(C)=O | 0.645 (inactive) | 0.0483 | 0.421 (inactive) | 0.678 (inactive) | 0.286 (inactive) | 0.219 (inactive) | -0.696 | -0.175 (inactive) | 0.484 (inactive) | -0.705
11 | CC(CCC(=O)OC[C@H]1O[C@H](C#Cc2ccccc2)C=C[C@@H]1Oc1ccc(C)cc1)=NO[C@H](C)c1cn([C@@H]2COC[C@H]2O)nn1 | -0.6 (inactive) | -0.191 | 26.8 (active) | 3.78 (inactive) | 1.38 (inactive) | -0.643 (inactive) | 1.2 | -2.39 (inactive) | -0.358 (inactive) | -3.36
12 | O=C1[C@H]2CCn3c(=O)n(Cc4cc5c(cc4Cl)OCO5)c(=O)n3[C@H]2[C@H](O)[C@@H]2O[C@H]12 | 0.709 (inactive) | -0.196 | 0.439 (inactive) | -0.511 (inactive) | -0.277 (inactive) | -0.212 (inactive) | 0.489 | -0.664 (inactive) | 0.135 (inactive) | 0.336
13 | C=CC[C@@H]1C=C[C@H](ON=C(C)CCN2CCCCc3nc(C)c(C)cc32)[C@@H](CO)O1 | -0.813 (inactive) | -0.0547 | 1.07 (inactive) | 0.547 (inactive) | 0.325 (inactive) | 0.392 (inactive) | -0.53 | -0.953 (inactive) | -0.352 (inactive) | -0.424
14 | CC(=O)OC[C@H]1O[C@H](CCON=C(C)C)C=C[C@@H]1OC(C)=O | -1.66 (inactive) | -0.0412 | 0.158 (inactive) | 0.328 (inactive) | -0.599 (inactive) | 0.196 (inactive) | -0.71 | 0.0813 (inactive) | 0.151 (inactive) | -0.227
15 | C#CCCCON=C1C[C@@H](O)[C@@H](O)[C@@H]2[C@@H]3C(=O)N([C@@H](C)c4ccccc4)C(=O)[C@@H]3CC[C@@H]12 | 0.0467 (inactive) | 0.0824 | 0.433 (inactive) | 0.186 (inactive) | -0.195 (inactive) | -0.139 (inactive) | -0.507 | 0.362 (inactive) | 0.574 (inactive) | -0.132
16 | CCCNC(=O)OC[C@H]1O[C@H](CCON=C2C[C@@H](O)[C@@H](O)[C@@H]3[C@@H]4C(=O)N(CC)C(=O)[C@@H]4CC[C@@H]23)C=C[C@@H]1Oc1ccc(OC)cc1 | 0.599 (inactive) | 0.186 | 1.69 (inactive) | 0.584 (inactive) | -0.0328 (inactive) | 0.368 (inactive) | -0.432 | -0.708 (inactive) | 0.471 (inactive) | -0.818
17 | CC(=O)OC[C@H]1O[C@H](CC=NO[C@@H](C)c2cn([C@H](CO)Cc3ccccc3)nn2)C=C[C@@H]1OC(C)=O | -0.89 (inactive) | -0.196 | -0.719 (inactive) | -0.429 (inactive) | 0.656 (inactive) | -1.23 (inactive) | 0.703 | -2.05 (inactive) | -2.01 (inactive) | -1.41
18 | O=C1[C@H]2[C@H]3[C@H](O)[C@H](O)CC(=NO[C@@H]4O[C@H](CO)[C@@H](O)[C@H](O)[C@H]4O)[C@@H]3CC[C@H]2C(=O)N1C[C@@H]1CCCO1 | -1.2 (inactive) | -0.0462 | 0.377 (inactive) | -0.963 (inactive) | 0.389 (inactive) | -2.39 (inactive) | 0.054 | -2.04 (inactive) | -0.772 (inactive) | -0.711
19 | C#CCCCON=C1[C@H]2CCn3c(=O)n([C@@H](CC)c4ccccc4)c(=O)n3[C@H]2[C@H](O)[C@@H]2O[C@H]12 | -1.02 (inactive) | -0.101 | 0.957 (inactive) | 0.193 (inactive) | 0.461 (inactive) | 0.0103 (inactive) | 1.09 | 1.29 (inactive) | 0.633 (inactive) | 1.12
20 | CC(C)=CCCC(C)=CCON=C1[C@H]2CCn3c(=O)n(-c4ccccc4)c(=O)n3[C@H]2[C@H](O)[C@@H]2O[C@H]12 | -0.484 (inactive) | 0.688 | 4.93 (inactive) | 0.635 (inactive) | 2.07 (inactive) | 0.695 (inactive) | 0.897 | 0.856 (inactive) | 0.577 (inactive) | -0.799
21 | CCOC(=O)[C@H](CC(C)C)NC(=O)CCC1CC(OC(=O)NCCc2ccc(F)cc2)CC2(CCCC(COC(=O)NCc3cccc(C(F)(F)F)c3)O2)O1 (stereo not given in full) | 0.265 (inactive) | 0.0437 | 6.76 (inactive) | 0.968 (inactive) | 0.0716 (inactive) | 0.127 (inactive) | -0.276 | 0.61 (inactive) | 0.703 (inactive) | 0.401
22 | C#CCCCON=C1C[C@@H](O)[C@@H](O)[C@@H]2[C@@H]3C(=O)N(CC)C(=O)[C@@H]3CC[C@H]12 | 0.135 (inactive) | -0.0035 | 0.129 (inactive) | 0.238 (inactive) | -0.0312 (inactive) | 0.0581 (inactive) | -0.403 | -0.88 (inactive) | -0.231 (inactive) | 0.15
